In PubChem BioAssay AID894 (National Center for Advancing Translational Sciences (NCATS), 2007):
The whole screen tested about 150,000 compounds, of which about 6,500 (4.3%) were called active. Inconclusive results (about 12%) are left out. Calls come from the whole dose curve; as a rule, active = well fitted inhibition curve with a large enough effect (not every such curve was filed as active); inconclusive = small, poorly fitted or top-dose-only effect, or another doubt; inactive = no such curve, though single readings can be large or run the other way. The full list was thinned out, with actives kept by preference.

What follows are molecules tested against 15-hydroxyprostaglandin dehydrogenase [NAD(+)] (Homo sapiens) (UniProt P15428) (assay: qHTS Assay for Inhibitors of HPGD (15-Hydroxyprostaglandin Dehydrogenase)). Details: purified HPGD, NADH fluorescence kinetic, PGE2 substrate; activity change, negative = inhibition: stronger effect = lower value.
Excerpt: Human 15-Hydroxyprostaglandin dehydrogenase (HPGD) catalyzes the inactivation of prostaglandin E2, and plays a major role in cancer biology by antagonizing the oncogenic potential of cyclooxygenase type 2 (COX2). Assays are available, based on absorbance/fluorescence increase of NADH with the substrate 15-OH prostaglandin E2. References 1. Myung SJ, Rerko RM, Yan M, Platzer P, Guda K, Dotson A, Lawrence E, Dannenberg AJ, Lovgren AK, Luo G, Pretlow TP, Newman RA, Willis J, Dawson D, Markowitz SD. 15-Hydroxyprostaglandin dehydrogenase is an in vivo suppressor of colon tumorigenesis. […] 2. Yan M, Rerko RM, Platzer P, Dawson D, Willis J, Tong M, Lawrence E, Lutterbaugh J, Lu S, Willson JK, Luo G, Hensold J, Tai HH, Wilson K, Markowitz SD. 15-Hydroxyprostaglandin dehydrogenase, a COX-2 oncogene antagonist, is a TGF-beta-induced suppressor of human gastrointestinal cancers. Proc Natl Acad Sci U S A. 2004 Dec 14;101(50):17468-73. 3. Yang L, Amann JM, Kikuchi T, Porta R, Guix M, Gonzalez A, Park KH, Billheimer D, Arteaga CL, Tai HH, Dubois R, Carbone DP, Johnson DH. Inhibition of Epidermal Growth Factor Receptor Signaling Elevates 15-Hydroxyprostaglandin Dehydrogenase in Non-Small-Cell Lung Cancer. Cancer Res. 2007 Jun 15;67(12):5587-5593. Inhibition of HPGD activity was screened by utilizing prostaglandin as an electron donor and NAD+ as an electron acceptor/cofactor. An increase in the fluorescence intensity due to conversion of NAD+ to NADH was used to measure the enzyme activity. NIH Chemical Genomics Center [NCGC] Structural Genomics Consortium [SGC]
Buffer: 50 mM Tris-HCl, 0.01% Tween 20, pH 8. Enzyme Buffer: 50 mM Tris-HCl, 0.5 mM NAD+ and 0.01% Tween 20, pH 8. Reagents/Controls: Buffer in columns 3 and 4 as negative control (no enzyme). Substrate/cofactor solution: 1 mM NAD+ and 30 uM prostaglandin (Sigma, prostaglandin E2, # P5640) final concentrations dispensed throughout the plate. Enzyme: 20 nM HPGD final concentration in columns 1, 2, 5-48. Column 1 and 2 is neutral (100% activity). A titration of control inhibitor GW5074 (G6416 Sigma-Aldrich, St. Louis, MO) top concentration 10 mM in DMSO, then 1:2 dilution for a total of 16 concentrations in duplicate) was pin-transferred into column 2. Assay Steps: Three uL of enzyme were dispensed to 1536-well Greiner black solid bottom plates. Compounds and control inhibitor (23 nL) were transferred via Kalypsys PinTool. The plates were incubated for 15 min at room temperature, and then 1 uL of substrate/cofactor solution was added to start the reaction. The plates were immediately transferred to and read 5 times every 30 seconds on ViewLux High-throughput CCD imager (Perkin-Elmer) using 360 nm excitation and 450 nm emission fluorescence protocol. The fluorescence intensity difference between the last and the first time points was used to compute reaction progress.
% is set by controls: 0 for no effect and ±100 for the full control effect; potency is the fitted concentration of half-maximal effect.

15-hydroxyprostaglandin dehydrogenase [NAD(+)] (Homo sapiens), sequence (P15428 whole entry, looked up): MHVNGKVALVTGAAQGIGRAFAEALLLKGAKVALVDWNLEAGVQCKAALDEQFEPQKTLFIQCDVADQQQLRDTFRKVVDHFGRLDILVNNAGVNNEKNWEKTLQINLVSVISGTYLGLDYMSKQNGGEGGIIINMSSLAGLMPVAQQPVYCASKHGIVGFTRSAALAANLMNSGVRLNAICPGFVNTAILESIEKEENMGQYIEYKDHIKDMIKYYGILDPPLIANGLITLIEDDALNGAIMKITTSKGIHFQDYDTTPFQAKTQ

Activity change, negative = inhibition, inactive:
O=C(OC1CCOC1=O)c1cccc(S(=O)(=O)Nc2ccc(F)cc2)c1 (centres undefined) -0.633%, COc1cc(OC)cc(C(=O)NCC(=O)OCc2csc(-c3ccccc3)n2)c1 -9.37%, CCOc1ccc2nc(SC(CC)C(=O)Nc3cc(C)on3)sc2c1 (centres undefined) 0.253%, O=C(O)C[C@@H]1NC(=O)[C@H](Cc2ccccc2)NC1=O -8.82%, COc1ccccc1-c1nnc(NC(=O)c2cccc(N3C(=O)CCC3=O)c2)o1 -9.42%, CC1CCCN(CCOCCOc2ccccc2-c2ccccc2)C1 (centres undefined) -3.59%, CCCSc1nc2[nH]ncc2c(=O)[nH]1 -15.8%, CCOc1cc(/C=N/O)cc(Br)c1OC -21.3%, CC(=O)CC(c1ccccc1)C1C(=O)Oc2ccccc2C1=O (centres undefined) -12.2%, Cc1nn(Cc2ccc(F)cc2)c(C)c1NC(=O)c1cccnc1Cl -10.3%, COc1ccc(COC(=O)N/N=C(\C)CC(=O)Nc2ccc(Cl)cc2)cc1 -4.69%, COC(=O)Cc1ccc(OCC(=O)Nc2ccc(OC(F)(F)F)cc2)cc1 -9.9%, CC(=O)Nc1ccc(NC(=O)C(C)OC(=O)c2ccccc2C(=O)c2ccc(Cl)c([N+](=O)[O-])c2)cc1 (centres undefined) -2.62%, O=C1c2cccc3cc(Br)cc(c23)C(=O)N1Nc1ccccc1 -5.3%, COc1cc(/C=N/O)ccc1OCc1ccc([N+](=O)[O-])cc1 -3.26%, Cc1ccc(Cl)cc1-c1ccc(/C=N/n2cnnc2)o1 -18.9%, COc1ccc(NC(=S)NCC2CCN(c3ccc(OC)cc3)C2)cc1 (centres undefined) -3.49%, O=C(COC(=O)[C@H](Cc1ccccc1)NC(=O)c1cccs1)Nc1cc(F)ccc1F 2.87%, CCc1nnc(NC(=O)CCN(c2ccc(C)cc2)S(=O)(=O)c2ccccc2)s1 -10.2%, C=C(C)C(=O)c1ccc(F)cc1 -9.12%, Cc1cccc(Cn2c(SCCO)nc3c2c(=O)n(C)c(=O)n3C)c1 -7.66%, O=C(NNC1CC(=O)N(c2cccc(Cl)c2)C1=O)c1cccnc1 (centres undefined) -13.5%, COc1ccc(Cl)cc1NC(=O)Cn1nc(-c2ccc(C)cc2)n(C)c1=S -0.416%, CCOC(=O)/C(=N\Nc1cc(Cl)ccc1Cl)N1CCN(C)CC1 -8.38%, CCOc1cc(/C=N/NC(=O)OC)ccc1OCCSc1ccc(Cl)cc1 -11.7%, Cc1nc2ccccc2c2oc(C(=O)NCC3CCCO3)cc12 (centres undefined) -26%, CC(NC(=S)Nc1ccccc1)C1COc2ccccc2O1 (centres undefined) -1.93%, O=C(O)Cc1ccc(NC(=O)c2cccs2)cc1 -5.78%, Cc1ccc2c(CSc3nncs3)cc(=O)oc2c1 -18.3%, O=c1nc2s/c(=C\c3ccco3)c(=O)n2nc1Cc1ccccc1 -22.5%, Cc1cc([N+](=O)[O-])ccc1NC1CCCC1 -16.1%, Nc1ccc(Nc2ccccc2)cc1 -5.62%, NS(=O)(=O)c1ccc(NC(=O)COC(=O)C2(c3ccc(F)cc3)CCCC2)cc1 -17%, Cc1nnc(OCC(=O)NCCC2=CCCCC2)c2ccccc12 -17.6%, CC(=O)NC1C(OCc2ccccc2)OC(COC(C)=O)C(OC(C)=O)C1OC(C)=O (centres undefined) -0.385%, Cc1ccc(NC(=O)c2oc(=O)c3ccccc3c2-c2ccccc2)c(C)c1 -2.46%, Cc1nn(-c2ccccc2)c(C)c1NC(=O)CCl -8.71%, O=C(CSc1nnc2scc(-c3ccc(F)cc3)n12)NCc1ccco1 -3.23%, Cc1cc(C(C)(C)C)cc(C)c1N 2.4%, CCCCCCOC(=O)NCC(O)c1ccccc1 (centres undefined) -19.8%, COC(=O)c1cc(C(=O)N(Cc2ccccc2)c2ccccn2)cc([N+](=O)[O-])c1 -15.3%, C=CCn1cc(C(=O)NCc2ccc(Cl)cc2)c(=O)c2cc(S(=O)(=O)N(CC)CC)ccc21 15.1%, CCNC(=O)NC(=O)C(C)OC(=O)C1CCN(S(=O)(=O)c2ccccc2F)CC1 (centres undefined) -13.3%, Cn1ncc2c(Nc3cccc4ccccc34)ncnc21 -9.06%, C/C(=C\C(=O)c1ccc(Br)cc1)N1CCCCC1 -21.6%, CCOc1ccccc1N1CCN(C(=S)Nc2ccc(S(N)(=O)=O)cc2)CC1 -4.15%, CN(C)S(=O)(=O)c1ccc(N2CCCC2=O)c([N+](=O)[O-])c1 -7.1%, O=c1c2ccccc2oc2nc(C3CCCCC3)n(Cc3ccco3)c(=O)c12 -6.04%

Potency, active:
O=C(CCCOc1ccccc1)NCc1ccco1 12.6 µM, CCC(C)NC(=O)c1ccc(N2CCC3(CC2)OCCO3)c([N+](=O)[O-])c1 (centres undefined) 39.8 µM, Cc1ccnc(-n2sc3ccccc3c2=O)n1 0.794 µM, O=C(NCc1ccccn1)c1ccc2nc(-c3ccco3)c(-c3ccco3)nc2c1 14.1 µM, O=C1CC(Sc2ncn[nH]2)C(=O)N1c1ccccc1 (centres undefined) 12.6 µM, Cn1cccc1C(=O)Nc1nccs1 31.6 µM, CCCc1cc(=O)[nH]c(SCc2cc(=O)oc3c(C)c(C)ccc23)n1 3.55 µM, COc1cccc(-n2c(SCC(=O)NC3CCCCC3)nc3n[nH]c(C)c3c2=N)c1 15.8 µM, COC(=O)C(NC(=O)c1ccc(OC)cc1)(Nc1ncc(S(=O)(=O)c2ccc([N+](=O)[O-])cc2)s1)C(F)(F)F (centres undefined) 15.8 µM, CCN(CC)S(=O)(=O)c1cccc(-c2n[nH]c(=S)n2/N=C/c2ccc(C(=O)OC)cc2)c1 6.31 µM, N#C/C(=C\c1ccccc1)c1n[nH]c(Cn2cncn2)n1 28.2 µM
